Measured values taken from PubChem BioAssay (NCATS).
Results filed as inconclusive are left out. Entries that show only a call come without a potency. A number with no mark means an inactive call. The source made the active and inactive calls. Calls come from the whole dose curve; as a rule, active = well fitted curve in the direction sought with a large enough effect; inconclusive = small, poorly fitted or top-dose-only effect, or another doubt; inactive = no such curve, though single readings can be large; an effect the other way counts as inactive or inconclusive.

Experiments:
[1] = tested on: CRL-7250; experiment: Cytotoxic Profiling of Annotated Libraries Using Quantitative High-Throughput Screening (AID 1296008); settings: Five cell lines viability, CellTiter-Glo ATP luminescence, 48-72 h; max response: stronger effect = lower value; note: nearly all actives have a fitted effect of over 60% in size; note: potency is the fitted concentration of half-maximal effect
How it was run: (§1)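 Cytotoxicity was measured as CellTiter-Glo ATP luminescence, read after 10 min at room temperature. Compound treatment of the cells lasted 48 or 72 hr at 37 degrees Celsius in a qHTS format.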

[2] = tested on: HEK293; experiment: as above; settings: Five cell lines viability, CellTiter-Glo ATP luminescence, 48-72 h; max response: stronger effect = lower value
How it was run: as §1

[3] = tested on: HaCat; experiment: as above; settings: Five cell lines viability, CellTiter-Glo ATP luminescence, 48-72 h; max response: stronger effect = lower value
How it was run: as §1

[4] = tested on: KB-3-1; experiment: as above; settings: Five cell lines viability, CellTiter-Glo ATP luminescence, 48-72 h; max response: stronger effect = lower value
How it was run: as §1

[5] = tested on: NIH3T3; experiment: as above; settings: Five cell lines viability, CellTiter-Glo ATP luminescence, 48-72 h; max response: stronger effect = lower value
How it was run: as §1

[6] = tested on: NIH3T3; experiment: qHTS assay to identify novel small-molecules to repurpose for Merkel cell carcinoma treatment (AID 1296009); settings: MCC and control cell lines, CellTiter-Glo viability, 72 h; at 44.8 µM (top of the series) unless noted; note: nearly all actives have a fitted effect of over 60% in size
How it was run: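 Cell viability, measured as CellTiter-Glo luminescence, was normalized between DMSO and no-cell wells. The cells had been exposed to 8- or 11-point compound dilutions for 72 hr at 37 degree celsius.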

[7] = tested on: C33A; experiment: Primary qHTS to identify gynecologic anti-cancer compounds using libraries of approved drugs and bioactive compounds (AID 1345084); settings: Gynecologic cancer cell panel viability, ATPlite luminescence, 48 h; series mostly up to 57.5 µM; note: nearly all actives have a fitted effect of over 55% in size
How it was run: (§2)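 Five-concentration response, 48 h; readout is ATP-driven luciferase luminescence.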

[8] = tested on: CAOV3; experiment: as above; settings: Gynecologic cancer cell panel viability, ATPlite luminescence, 48 h; series mostly up to 57.5 µM
How it was run: as §2

[9] = tested on: CASKI; experiment: as above; settings: Gynecologic cancer cell panel viability, ATPlite luminescence, 48 h; series mostly up to 57.5 µM
How it was run: as §2

[10] = tested on: Es-2; experiment: as above; settings: Gynecologic cancer cell panel viability, ATPlite luminescence, 48 h; series mostly up to 57.5 µM
How it was run: as §2

[11] = tested on: HeLa; experiment: as above; settings: Gynecologic cancer cell panel viability, ATPlite luminescence, 48 h; series mostly up to 57.5 µM
How it was run: as §2

[12] = tested on: Hek293T; experiment: as above; settings: Gynecologic cancer cell panel viability, ATPlite luminescence, 48 h, control line for the selectivity index; series mostly up to 57.5 µM
How it was run: as §2

[13] = tested on: JEG-3; experiment: as above; settings: Gynecologic cancer cell panel viability, ATPlite luminescence, 48 h; series mostly up to 57.5 µM
How it was run: as §2

[14] = tested on: OV90; experiment: as above; settings: Gynecologic cancer cell panel viability, ATPlite luminescence, 48 h; series mostly up to 57.5 µM
How it was run: as §2

[15] = tested on: PA-1; experiment: as above; settings: Gynecologic cancer cell panel viability, ATPlite luminescence, 48 h; series mostly up to 57.5 µM
How it was run: as §2

Compound | max response [1] [%] | max response [2] [%] | max response [3] [%] | max response [4] [%] | outcome [5] | outcome [6] | Potency [7] | Potency [8] | outcome [9] | Potency [10] | Potency [11] | Potency [12] | Potency [13] | Potency [14] | Potency [15] | outcome [4] | outcome [1] | Potency [3]
CCN=C1N[C@@H]2[C@@H](O)[C@H](O)[C@@H](CO)O[C@@H]2S1 | 3.4 | -6.92 | 2.86 | 6.7 | inactive | inactive | inactive | inactive | inactive | inactive | inactive | inactive | inactive | inactive | inactive |  |  | 
C=C(C)C(O)COc1ccc(CC(=O)O)cc1 (stereo not given) | -8.29 | 2.49 | -1.96 |  | inactive | inactive | inactive | inactive | inactive | inactive | inactive | inactive | inactive | inactive | inactive | inactive |  | 
C=C1CCC2C(C)(C(=O)OC)CCCC2(C)C1CCC1=CCOC1=O (stereo not given) | 3.38 | 2.4 | 1 |  | inactive | inactive | inactive | inactive | inactive | inactive | inactive | inactive | inactive | inactive | inactive | inactive |  | 
CN1CCc2cc(Cl)c(O)cc2[C@@H](c2cccc3c2OCC3)C1 |  | -11.4 | -1.65 | -4.72 | inactive | inactive | inactive | inactive | inactive | inactive | inactive | inactive | inactive | inactive | inactive |  | inactive | 
C=C1CCC2[C@@](C)(C(=O)O)CCC[C@@]2(C)[C@@H]1CCc1ccoc1 (stereo not given in full) | -7.76 | -0.447 | -0.12 | -3.34 | inactive | inactive | inactive | inactive | inactive | inactive | inactive | inactive | inactive | inactive | inactive |  |  | 
COc1ccc(O[C@@H]2O[C@H](CO)[C@@H](O)[C@H](O)[C@H]2O)cc1OC |  | 3.27 | -16.7 |  | inactive | inactive | inactive | inactive | inactive | inactive | inactive | inactive | inactive | inactive | inactive | inactive | inactive | 
CC[C@H]1OC(=O)[C@H](C)[C@@H](O[C@H]2C[C@@](C)(OC)[C@@H](O)[C@H](C)O2)C(C)[C@@H](O[C@@H]2O[C@H](C)C[C@H](N(C)C)[C@H]2O)[C@](C)(O)C[C@@H](C)CN(C)[C@H](C)[C@@H](O)[C@]1(C)O (stereo not given in full) | -0.571 | 1.9 | -11.4 | -2.18 | inactive | inactive | inactive | inactive | inactive | inactive | inactive | inactive | inactive | inactive | inactive |  |  | 
Cc1ccc(Cl)cc1N(CC(=O)Nc1c(F)cccc1F)S(C)(=O)=O | -3.38 | -7.88 | -2.84 | 5.59 | inactive | inactive | inactive | inactive | inactive | inactive | inactive | inactive | inactive | inactive | inactive |  |  | 
CC/C=C/C(O)C(O)C1=C(C)C(=O)C2(O1)C(=O)NC(OC)(C(=O)c1ccccc1)C2O (stereo not given) | 0.865 | 2.1 | -3.32 |  | inactive | inactive [at 17.4 µM] | inactive | inactive | inactive | inactive | inactive | inactive | inactive | inactive | inactive | inactive |  | 
CN1CCN(c2nc(-c3ccc(C(=O)NC4(C(=O)NCC#N)CCCCC4)cc3)cs2)CC1 | 2.74 | -8.37 | 1.43 | -9.9 | inactive | inactive | inactive | inactive | inactive | inactive | inactive | inactive | inactive | inactive | inactive |  |  | 
CC(C)[C@@](O)(c1ccc2cc(OC(F)F)c(OC(F)F)cc2c1)c1cn[nH]n1 | -0.82 | -10.2 | -0.148 | 5.26 | inactive | inactive | inactive | inactive | inactive | inactive | inactive | inactive | inactive | inactive | inactive |  |  | 
COC(=O)[C@H](O)[C@H]1C(C)(C)[C@H](OC(C)=O)[C@@]2(O)C(=O)[C@]1(C)C1CC[C@]3(C)C(CC(=O)O[C@H]3c3ccoc3)[C@]13O[C@@H]32 (stereo not given in full) |  | -3.86 | 4.44 | -6.4 | inactive | inactive [at 17.4 µM] | inactive | inactive | inactive | inactive | inactive | inactive | inactive | inactive | inactive |  | inactive | 
Oc1ccc(CC2NCCc3cc(O)c(O)cc32)cc1 (stereo not given) | 4.94 | -11.9 | 1.1 | 1.59 | inactive | inactive | inactive | inactive | inactive | inactive | inactive | inactive | inactive | inactive | inactive |  |  | 
CC1(O)CCC2C(C3C1CCC3(C)O)C2(C)C (stereo not given) | 3.06 | 0.939 | 2.93 | 7.36 | inactive | inactive | inactive | inactive | inactive | inactive | inactive | inactive | inactive | inactive | inactive |  |  | 
CC1=C2CC(=O)C(C)CC/C=C(\C)CC2(O)OC1=O (stereo not given) | -4.8 | 0.476 | 2.42 | 3.81 | inactive | inactive | inactive | inactive | inactive | inactive | inactive | inactive | inactive | inactive | inactive |  |  | 
CC1=CC(=O)CC(C)(C)C1/C=C/C(C)OC1OC(COC2OCC(O)C(O)C2O)C(O)C(O)C1O (stereo not given) | 0.665 | -4.28 | -0.25 | 9.19 | inactive | inactive [at 17.4 µM] | inactive | inactive | inactive | inactive | inactive | inactive | inactive | inactive | inactive |  |  | 
COc1cc2nc(=NC(=O)c3cccnc3)n3c(c2cc1OC)NCC3 | 4.99 | -3.57 |  |  | inactive | inactive | inactive | inactive | inactive | inactive | inactive | inactive | inactive | inactive | inactive | inactive |  | 16.4 µM (active)
C/C(=C\CC/C(C)=C/CC[C@]1(C)CCc2cc(O)cc(C)c2O1)CC/C=C(\C)C(=O)O | 0.272 | -1.65 | 4.26 | -3.09 | inactive | inactive [at 17.4 µM] | inactive | inactive | inactive | inactive | inactive | inactive | inactive | inactive | inactive |  |  | 
C=C1C(O)CC2C(C(=O)O)=COC(O[C@@H]3O[C@H](COC(=O)c4ccc(O)cc4)[C@@H](O)[C@H](O)[C@H]3O)C12 (stereo not given in full) |  | -1.77 | 2.09 |  | inactive | inactive [at 17.4 µM] | inactive | inactive | inactive | inactive | inactive | inactive | inactive | inactive | inactive | inactive | inactive | 
C[C@H]1[C@@H](O)[C@H](O)C2[C@]3(C)C([C@@H](O)[C@H]4OC(=O)[C@@H]1[C@@]24C)[C@](C)(O)C=C[C@H]3O[C@@H]1O[C@H](CO)[C@@H](O)[C@H](O)[C@H]1O (stereo not given in full) | 0.954 | -1.06 | -2.23 | 8.84 | inactive | inactive [at 17.4 µM] | inactive | inactive | inactive | inactive | inactive | inactive | inactive | inactive | inactive |  |  | 
CC(C)=C1CC2C(CCC2(C)O)C(C)(O)CC1=O (stereo not given) |  | -3.11 | -16.7 |  | inactive | inactive | inactive | inactive | inactive | inactive | inactive | inactive | inactive | inactive | inactive | inactive | inactive | 
CC1=C(CCC(C)O[C@@H]2O[C@H](CO)[C@@H](O)[C@H](O)[C@H]2O)C(C)(C)CC(O)C1 (stereo not given in full) | -1.39 | 1.2 | -0.421 | 1.93 | inactive | inactive | inactive | inactive | inactive | inactive | inactive | inactive | inactive | inactive | inactive |  |  | 
COc1cc(C[C@@]2(O)CO[C@@H](c3ccc(O[C@@H]4O[C@H](CO)[C@@H](O)[C@H](O)[C@H]4O)c(OC)c3)[C@H]2CO)ccc1O | -6.96 | 0.509 | -8.64 | 1.94 | inactive | inactive [at 17.4 µM] | inactive | inactive | inactive | inactive | inactive | inactive | inactive | inactive | inactive |  |  | 
NC(N)=NCCC[C@H](NC(=O)c1sccc1NS(=O)(=O)c1cccc2nsnc12)C(=O)O |  | -1.44 | -1.15 |  | inactive | inactive | inactive | inactive | inactive | inactive | inactive | inactive | inactive | inactive | inactive | inactive | inactive | 
C=C(C(=O)O)[C@@H]1CC[C@H](C)[C@@H]2CC(=O)C(C)=C2C1 |  | 3.15 | -2.91 | 3.54 | inactive | inactive | inactive | inactive | inactive | inactive | inactive | inactive | inactive | inactive | inactive |  | inactive | 
